# Screening results from PubChem BioAssay.
# SKN-1 inh – C. elegans SKN-1 inhibition; C. elegans VP596 Pgst-4::GFP/RFP ratio, acrylamide-induced, 24 h; inhibition, % at 21.8 µM; hit rate 0.49% among 360,000;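 active means interference check ratio from 0.5 to 1.5 plus GFP to RFP signal ratio inhibition reaching or exceeding a fixed threshold, cut at about 30% in these data, passing the limit was not always enough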
# CendR NRP1 mod – modulators of CendR peptide binding to human neuropilin-1 | O14786 | FAM-RPARPAR peptide binding to NRP-1, fluorescence polarization | inhibition, % at 25 µM | hit rate 0.85% among 360,000 | AID 602438;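 active means inhibition or corrected inhibition above about 18%, plus a signal ratio from 0.5 to 1.5, limit read from the data, passing the limit was not always enough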
# ATG4B inh – inhibitors of human ATG4B cysteine protease; hit rate 0.51% among 340,000; Q9Y4P1; ATG4B cleavage of LC3-PLA2, NBD-HPC fluorescence, 1 h; AID 504462; inhibition, % at 8.33 µM; in the data active means inhibition above about 40%
# Target sequence (Q9Y4P1 whole entry, looked up): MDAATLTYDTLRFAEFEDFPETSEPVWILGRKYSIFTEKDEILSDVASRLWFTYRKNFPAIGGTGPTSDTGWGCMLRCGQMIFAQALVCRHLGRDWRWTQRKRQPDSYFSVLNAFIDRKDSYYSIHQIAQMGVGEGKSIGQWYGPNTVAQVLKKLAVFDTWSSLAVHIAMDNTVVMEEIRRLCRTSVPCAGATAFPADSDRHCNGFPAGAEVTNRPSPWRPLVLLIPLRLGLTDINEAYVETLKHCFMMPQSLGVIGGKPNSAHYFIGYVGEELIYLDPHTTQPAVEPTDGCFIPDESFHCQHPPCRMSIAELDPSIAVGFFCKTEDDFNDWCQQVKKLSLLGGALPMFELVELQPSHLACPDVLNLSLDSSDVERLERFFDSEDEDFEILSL
# F508del corr – CFTR F508del correction in bronchial cells; CFBE cells, YFP halide quenching; stimulated with forskolin plus potentiator P3; % fluorescence drop versus neutral controls; activity (quench increase), % at 7.58 µM; hit rate 0.36% among 350,000;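 active means mean added fluorescence quench of at least 8% versus neutral control, with both replicates also reaching 8%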;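 further: cells transiently co-express mutant CFTR-F508del with the halide-sensitive YFP; corrector assay measuring rescue of mutant channel to the surface after 24 h compound exposure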
# MPTP inh – permeability transition pore inhibition; hit rate 1.4% among 360,000; inhibition, % at 10 µM; isolated mouse mitochondria, Ca2+ swelling absorbance, 30 min;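 active means inhibition of 50% or more, scaled per plate between neutral and stimulator controls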;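 further: 0% = DMSO wells given calcium and 100% = 1 mM EGTA wells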
# ATG4B confirm – confirmation of human ATG4B inhibitors. shares compounds with ATG4B inh. ATG4B protease fluorescent substrate cleavage assay. inhibition, % at 8.33 µM. hit rate 92% among 320; in the data active means inhibition above about 39%
# PLA2 counter – inhibits human PLA2, flagging false ATG4B inhibitors; shares compounds with ATG4B inh; purified PLA2, NBD-C6-HPC fluorescence, 45 min; inhibition, % at 8.33 µM; hit rate 66% among 1,600; AID 588402; in the data active means inhibition above about 50%
# Target sequence (P04054 whole entry, looked up): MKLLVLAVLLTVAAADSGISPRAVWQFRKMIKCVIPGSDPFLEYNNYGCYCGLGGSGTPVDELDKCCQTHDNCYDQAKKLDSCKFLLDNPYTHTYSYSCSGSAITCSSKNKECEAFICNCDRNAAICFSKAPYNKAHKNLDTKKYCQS
# Numbers without * were called inactive; . = no result shown. Shown are actives, neighbours in structure and some others; about 2.7% of the full set was active somewhere.
SMILES,SKN-1 inh,CendR NRP1 mod,ATG4B inh,F508del corr,MPTP inh,PLA2 counter,others
CCCC(C)NC(=O)Cc1ccc(Br)cc1 (stereo not drawn),2,-5,4,.,0,.,
Cc1cc(OCC(=O)NCC(C)C)cc(C)c1Br,28,16,-2,.,-1,.,
O=C(O)c1cc(-c2ccc(-c3c(-c4ccc5c(c4)OCO5)noc3-c3ccsc3)cc2)nc2ccccc12,0,-26,62*,1,-1,34,ATG4B confirm=18
CCN(CC)c1ccc(/C=c2\sc3nc4ccccc4n3c2=O)c(O)c1,45*,-36,30,.,4,.,
Cc1cc(C)cc(NC2=NCC(=O)N2Cc2ccccc2)c1,15,35*,1,.,0,.,
COc1ccc(OC)c(NC(=O)CCNC(=O)Cn2ccc3ccccc3c2=O)c1,7,8,-1,1,1,.,
O=C(Cc1ccccn1)NCC[C@H]1CC[C@@H](NC(=O)Nc2ccc(F)cc2)[C@@H](CO)O1,.,.,.,1,.,.,
CCCCCCCCCCCCCCCCCCNc1ccn(C2OC(COP(=O)(O)OCC3OC(n4cc(F)c(=O)[nH]c4=O)CC3O)C(O)C2O)c(=O)n1 (stereo not drawn),-2,-89,42*,-2,-7,41,ATG4B confirm=52*
Cc1cccc(C)c1N1CCN(S(=O)(=O)c2ccc(F)cc2)CC1,-12,8,51*,.,2,62*,
Cc1ccsc1/C=C1\CCc2ccccc2C1=O,4,-11,46*,.,0,68*,
O=C(NCc1ccc(F)cc1)Nc1ccc(Cl)cc1,1,0,46*,-1,38,54*,
O=C(NCc1ccccc1)c1ccc2nc(-c3ccco3)c(-c3ccco3)nc2c1,20,-35,44*,.,1,31,
COc1ccc2nc(-c3ccco3)c(-c3ccco3)nc2c1,24,-17,15,1,4,.,
CN1CCC(=O)N(CCSc2ccccc2)CC1,14,3,-3,-3,0,.,
CC(=O)Nc1ccc(NC(=O)C(C)Oc2ccc(Cl)cc2Cl)cc1 (stereo not drawn),-3,-6,-8,-1,1,.,
COc1ccccc1/C=C/C=N\N1CCN(Cc2ccccc2Cl)CC1,15,7,22,.,2,.,
OC(c1cc(-c2ccc(Cl)cc2)nc2ccccc12)C1CCCCN1 (stereo not drawn),-6,12,42*,-3,0,52*,
Cc1ccccc1C(=O)NC(=S)Nc1ccc(Cc2ccncc2)cc1,-9,8,46*,.,3,49,
Nc1nnc(Cc2ccc(Cl)cc2Cl)s1,11,2,71*,.,0,76*,
COc1cccc(OC)c1C(=O)Nc1cccc(-c2nc3ccccc3[nH]2)c1,6,10,53*,0,0,62*,
CC(C)c1ccc(NC2CCCN(C(=O)c3cnn(C(C)C)c3)C2)cc1 (stereo not drawn),30,15,45*,-2,2,49,ATG4B confirm=53*
CCCCCC(=O)NC(NC(=S)N1CCOCC1)C(Cl)(Cl)Cl (stereo not drawn),1,-3,-5,.,3,.,
O=C(O)C[C@H]1C[C@@H]2c3cc(NC(=O)NC4CCCC4)ccc3O[C@@H]2[C@@H](CO)O1,.,.,.,1,.,.,
O=S(=O)(NCc1csc(-c2cccs2)n1)c1ccc(Cl)cc1,0,-5,-11,-1,6,.,
Cc1ccc2c(c1)N(C(=O)CCC(=O)N1CCN(c3ccccn3)CC1)CCO2,16,8,-4,0,0,.,
SMILES,SKN-1 inh,CendR NRP1 mod,ATG4B inh,F508del corr,MPTP inh,PLA2 counter,others
Cc1cc(C)cc(N2C(=O)CN(Cc3ccccc3)C2=S)c1,12,10,70*,3,0,75*,
O=C(Oc1c(-c2ccccc2)c(=O)n2c3c(cccc13)CC2)c1ccc(F)cc1,-1,-7,66*,1,2,45,ATG4B confirm=62*
Oc1ccc(Nc2ncnc3c2oc2ccccc23)cc1,17,-3,-1,5,0,.,
O=C(O)c1cccc(-n2cccc2/C=C2\SC(=O)N(Cc3ccccc3F)C2=O)c1,9,-16,40*,.,0,57*,
C[N+](C)(CC#Cc1ccccc1)CC(=O)c1ccc(Cl)cc1,5,-18,5,-1,0,.,
O=C(/C=C/c1ccc(S(=O)(=O)NCc2ccco2)cc1)NCc1cccc(Cl)c1,3,-2,52*,.,4,62*,
Cc1ccc(S(=O)(=O)C2C(=O)N(C)C3(C)CC2c2ccccc2O3)cc1C (stereo not drawn),11,-8,79*,.,0,85*,
COc1cccc(CNC(=O)C[C@@H]2CC[C@H](NC(=O)C3CC3)[C@@H](CO)O2)c1,.,.,.,0,.,.,
O=S(=O)(NC(=NC1CCCCC1)c1ccccc1)c1ccccc1,-11,-3,-7,-1,0,.,
C/C=C/c1ccc([C@H]2[C@H](CO)N3CCCCN(S(=O)(=O)c4cccs4)C[C@@H]23)cc1,.,.,.,2,.,.,
COC(=O)C[C@@H]1C[C@H]2c3cc(NS(=O)(=O)c4ccccc4)ccc3O[C@H]2[C@H](CO)O1,.,.,.,-1,.,.,
Cc1ccc(C)c(NC(=S)NC(NC(=O)Cc2ccccc2)C(Cl)(Cl)Cl)c1 (stereo not drawn),-1,0,4,.,1,.,
O=C(NC1CCCC1)c1ccccc1OCc1ccccc1,-3,-2,66*,-3,0,73*,
COCCCNC(=O)CCn1c(=O)c2ccccc2n(CC(=O)NCCC2=CCCCC2)c1=O,7,1,13,4,1,.,
Cc1ccccc1Oc1nc2c(C)cccn2c(=O)c1/C=C(\C#N)C(=O)Nc1c(C)n(C)n(-c2ccccc2)c1=O,0,-22,53*,.,0,66*,
Cc1ccc(NC(=O)CSc2nnc3c(n2)[nH]c2ccccc23)cc1,-9,10,4,0,5,.,
C[C@@H]1CN([C@H](C)CO)C(=O)c2cc(NC(=O)NC3CCCCC3)ccc2O[C@@H](C)CCCCO[C@@H]1CN(C)Cc1ccccc1,.,.,.,4,.,.,
Cc1ccc(C(=O)NNC(=O)CSc2nnc(C3CC3)n2C)cc1,5,-2,6,-1,-4,.,
Cc1cccc(C)c1OCc1cc(C(=O)NCc2ccc(Cl)s2)no1,-14,8,61*,-2,1,67*,
C[n+]1c(-c2ccccc2)cc2c(=Cc3ccccc3)c3ccccc3n21,63,-1,18,4,-5,.,
CCCc1cc(=O)[nH]c(SCC(=O)N2N=C(c3ccc(Cl)cc3)CC2c2ccco2)n1 (stereo not drawn),28,-49,48*,3,-31,40,ATG4B confirm=73*
